Results: PubChem BioAssay (NCI)
About 83,000 compounds went through this panel and 20% of them were active in at least one assay; those are over-represented in the sample as a whole.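 The endpoint reported here, percent growth, reads 100 for growth as untreated, 0 for no net growth and -100 for all cells dead.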 The source made the active and inactive calls. The calls were made as follows: active = growth percent below 10; inactive = the rest.

What was measured:
Assay in all cases: NCI-60 one-dose screen, 48 h (100 = growth as untreated, 0 = no growth, -100 = all killed)
Details in all cases: 10 µM unless noted
SR leukemia = system: SR leukemia
RPMI-8226 leukemia = system: RPMI-8226 leukemia
OVCAR-8 ovarian = system: OVCAR-8 ovarian
OVCAR-5 ovarian = system: OVCAR-5 ovarian
OVCAR-4 ovarian = system: OVCAR-4 ovarian
SK-OV-3 ovarian = system: SK-OV-3 ovarian
IGROV1 ovarian = system: IGROV1 ovarian
OVCAR-3 ovarian = system: OVCAR-3 ovarian
HS 578T breast = system: HS 578T breast
NCI/ADR-RES ovarian = system: NCI/ADR-RES ovarian
T-47D breast = system: T-47D breast
BT-549 breast = system: BT-549 breast
MDA-MB-435 melanoma = system: MDA-MB-435 melanoma
SW-620 colon = system: SW-620 colon
MCF7 breast = system: MCF7 breast
HCT-116 colon = system: HCT-116 colon
HCC-2998 colon = system: HCC-2998 colon
KM12 colon = system: KM12 colon

Measured: growth

Nc1ncc(-c2ccc3ncnc(N4CCc5cc(F)c(Cl)cc54)c3c2)cc1C=O
active: RPMI-8226 leukemia -4.54% | OVCAR-5 ovarian 9.67% | SK-OV-3 ovarian -3.8% | IGROV1 ovarian -35.9% | OVCAR-3 ovarian 0.575% | HS 578T breast -18.9% | T-47D breast 7.88% | BT-549 breast 9.08% | MDA-MB-435 melanoma 0.36%
inactive: SR leukemia 18.7% | OVCAR-8 ovarian 31.4% | OVCAR-4 ovarian 34.5% | NCI/ADR-RES ovarian 28.6% | SW-620 colon 37.9% | MCF7 breast 11.8% | HCT-116 colon 36.6% | HCC-2998 colon 21.2% | KM12 colon 39.2%

Nc1nc(Nc2ccc([N+](=O)[O-])cc2O)nc(C(Cl)(Cl)Cl)n1
active: SR leukemia 7.45% | MDA-MB-435 melanoma -36.6%
inactive: RPMI-8226 leukemia 51.1% | OVCAR-8 ovarian 81.6% | OVCAR-5 ovarian 105% | OVCAR-4 ovarian 55.2% | SK-OV-3 ovarian 95.4% | IGROV1 ovarian 88% | OVCAR-3 ovarian 55% | HS 578T breast 84.3% | NCI/ADR-RES ovarian 48% | T-47D breast 73.6% | BT-549 breast 66.8% | SW-620 colon 54.2% | MCF7 breast 59.5% | HCT-116 colon 70.6% | HCC-2998 colon 108% | KM12 colon 49.8%

O=C1NC(=O)C(=Cc2cc(-c3ccc(Cl)cc3)n(-c3ccccc3)n2)C(=O)N1
inactive: SR leukemia 93.7% | RPMI-8226 leukemia 92.1% | OVCAR-8 ovarian 101% | OVCAR-5 ovarian 91.5% | OVCAR-4 ovarian 103% | SK-OV-3 ovarian 105% | IGROV1 ovarian 93.1% | OVCAR-3 ovarian 111% | HS 578T breast 95.5% | NCI/ADR-RES ovarian 107% | T-47D breast 93.6% | BT-549 breast 83.9% | MDA-MB-435 melanoma 94.5% | SW-620 colon 96.7% | MCF7 breast 93.2% | HCT-116 colon 94% | HCC-2998 colon 110% | KM12 colon 102%

CCNc1nc(-c2ccc(Cl)c(OC)c2)c(-c2ccnc(NCCNS(=O)(=O)c3ccc(Cl)cc3)n2)s1
active: SK-OV-3 ovarian 1.58% | OVCAR-3 ovarian -3.31% | BT-549 breast 5.74% | MDA-MB-435 melanoma 6.21% | MCF7 breast 6.61% | HCT-116 colon 7.13%
inactive: SR leukemia 21.5% | RPMI-8226 leukemia 21.4% | OVCAR-8 ovarian 37.9% | OVCAR-5 ovarian 40.7% | OVCAR-4 ovarian 31.8% | IGROV1 ovarian 39.3% | HS 578T breast 24.1% | NCI/ADR-RES ovarian 33% | T-47D breast 32.5% | SW-620 colon 29.5% | HCC-2998 colon 56.3% | KM12 colon 48.8%

COc1cccc2cc(N(C)c3nc(C)nc4c3CCC4)ccc12
inactive: RPMI-8226 leukemia 29.2% | OVCAR-8 ovarian 10.5% | OVCAR-5 ovarian 52.2% | OVCAR-4 ovarian 47.1% | SK-OV-3 ovarian 19.5% | IGROV1 ovarian 24.2% | HS 578T breast 17.9% | NCI/ADR-RES ovarian 12.6% | T-47D breast 50.7% | SW-620 colon 19.7% | MCF7 breast 15.1% | HCC-2998 colon 17.5%
active: SR leukemia 9.67% | OVCAR-3 ovarian -18.1% | BT-549 breast 1.76% | MDA-MB-435 melanoma -3.22% | HCT-116 colon -14.2% | KM12 colon 0.0953%

Cc1ccc(Nc2nc(N)nc(N)c2N=O)cc1Cl
inactive: SR leukemia 72.5% | RPMI-8226 leukemia 78.3% | OVCAR-8 ovarian 95.8% | OVCAR-5 ovarian 93.9% | OVCAR-4 ovarian 76.9% | SK-OV-3 ovarian 96.6% | IGROV1 ovarian 37.7% | OVCAR-3 ovarian 68.3% | HS 578T breast 75.2% | NCI/ADR-RES ovarian 79.3% | BT-549 breast 98.7% | MDA-MB-435 melanoma 89.1% | SW-620 colon 95% | MCF7 breast 36.4% | HCT-116 colon 78.2% | HCC-2998 colon 86% | KM12 colon 80.6%
active: T-47D breast 5.56%

Cc1ccc(C(=O)Nc2ccc(CN3CCN(C)CC3)c(C(F)(F)F)c2)cc1C#Cc1cnc(N)c2ccccc12
inactive: T-47D breast 30.5% | BT-549 breast 51.3%
active: SR leukemia -8.12% | RPMI-8226 leukemia -39.6% | OVCAR-8 ovarian -42.1% | OVCAR-5 ovarian 2.98% | OVCAR-4 ovarian -52% | SK-OV-3 ovarian -1.39% | IGROV1 ovarian -37.6% | OVCAR-3 ovarian -57.7% | HS 578T breast -28.1% | NCI/ADR-RES ovarian -32.8% | MDA-MB-435 melanoma -97% | SW-620 colon -88.4% | MCF7 breast -81.5% | HCT-116 colon -90.5% | HCC-2998 colon -83.5% | KM12 colon -83.1%

Cc1c(Cl)cccc1NC(=O)c1sc2nc3c(cc2c1N)CCCC3
inactive: RPMI-8226 leukemia 33% | OVCAR-8 ovarian 46.1% | OVCAR-5 ovarian 75.7% | OVCAR-4 ovarian 60.5% | SK-OV-3 ovarian 27.7% | IGROV1 ovarian 57.2% | OVCAR-3 ovarian 10.9% | HS 578T breast 40.3% | NCI/ADR-RES ovarian 27.1% | T-47D breast 35% | BT-549 breast 52.6% | SW-620 colon 19.2% | MCF7 breast 16.3% | HCT-116 colon 24.4% | HCC-2998 colon 58.5% | KM12 colon 23.6%
active: SR leukemia 9.71% | MDA-MB-435 melanoma -16.1%
